The record followed here is the supplement of paper PMC6555819.

The assay deals with VDR:RXRa (NR concentration 270 nM, RXRa partner concentration 90 nM). As to the kind of experiment: PBM binding z-score (relative to random genomic background probes); higher = stronger binding; sequences stand for … in GC…GCGATTGACAGCGTAGAATGAAGG
The protocol: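 Protein-binding microarray (Agilent 4x180K custom design, double-stranded 60-nt probes: 5' GC cap, 34-nt variable region, 24-nt constant primer region; full probe sequence given). Purified or IVT nuclear receptor:RXRα heterodimers (3:1 NR:RXRα, mostly 270:90 nM) or homodimers were incubated for 1 h in PBS with 2% milk and no ligand, then detected with Alexa488 antibodies. Fluorescence from o1-orientation probes (~5 replicates averaged) was converted to z-scores against 500 random hg19 background probes. Variable regions are seed direct-repeat (DR0–DR5) sites, all their single-nucleotide variants and half-site ablations.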
With AGAACGAGGGCATGCTGAGTTGATAGCAGAGTAG, the PBM binding z-score is 1.5.

The sequence CGTTAAAGTTCAACTAAGGTAACGTAAAGCACGC registered a PBM binding z-score of 4.58. The figure for CCTACTGGGCCAAAGGTCGTTGATTCCAATGCTC is 2.05; for ATCGAAAGTTCGAAGGTGAGTATACCCACCCGAA it is 1.29.

Sequence ATCTCTAGGTAAAGATAGTTCAGTAAATGCAAAT returned a PBM binding z-score of 1.22.

TCTATTAGTTGAAGGGCCACCGACGAGTCCGTTT returned a PBM binding z-score of 0.591. CAACCTAGGTCAAAGGTCAAAGTCGAGCCAACCA: the PBM binding z-score was determined as 7.01. In turn, CAAACTAGGTCATAGAGGTCAAAGTCCGTGCGTA came in with a PBM binding z-score of 7.8. For ATCTCTGGGTAAGACTCAGTTCAGTGAAGAACGC, the PBM binding z-score is 0.528.

GCAGACAGGTGAAACGCAGGTAACTCAAGGTGGC had a PBM binding z-score of -0.431.

ATTCGGAGGACAAAGGTCAGAGCTACGCCAGTGA showed a PBM binding z-score of 3.4. In the case of GCTATTAGTTGAAACGGCAACCGAATGATTCTCG, the PBM binding z-score is -0.413.

In turn, CCTAGTTGGTCACGAGGTCACACACCGGATATGA displayed a PBM binding z-score of 4.77. ATCGAAAGGTCGAAGGTGTGTATACCCACCCGAA yielded a PBM binding z-score of 2.43. The figure for CCTCGGAGGACAGAACGTCAGAGCTGTCCGCTTT is -0.754; for CCGAGTAGGTCATGGGGCATTCAGGCAACGGTGA it is 2.27. In the case of TTACCGAGGTGAAGGTCGTTGATCCCTCTGTAGA, the PBM binding z-score stood at 1.5. The figure for TGAATGAGGTTAAAGATCAGGTAACGTGGCGTCG is 1.92; for CCTACTGGGCCGCGAAAGGTCATTGATTCAGTGA it is 3.74; for TCACACAGGTGAAGGTAACTCAGGTACGCAGTCG it is 0.751. The sequence GCTCGGAGGACAAGGTCAGAGCTTTGTCCGTAGA showed a PBM binding z-score of 1.34. TTACCAAGGTGAACGTCGTTGATCCCTCTGTAGA came in with a PBM binding z-score of 0.322. Take CCTACTGGGCCACCAAAGGTCATTGATTCAGTGA: the PBM binding z-score stood at 4.13.

ATCGAAATGTCGACGAGGTGAGTATACACCGTTT returned a PBM binding z-score of 0.509. Sequence TCTCGGATGACACGAAGGTCAGAGCTTTCCAGAG returned a PBM binding z-score of 1.46. TCTATTAGTTGATTAGGGCAACCTAAACAGCGGA had a PBM binding z-score of 0.744.

ATATTTAGGTTAGCTGGGGTCATTCAGACTAGGC returned a PBM binding z-score of 6.03. The sequence TCATTTAGGTAATACAGGTGAAAGTCGGCATCTA registered a PBM binding z-score of 1.18. Consider CTACCAAGGTGAACAAGGTCGTTGAGTACTATTC, for which the PBM binding z-score is 6.19. Turning to ACAGACAAGTGAGTGAAGGTAACTCAGCTGGACG, the PBM binding z-score was -0.435. AGAACGAGGGCACGCTGAGTTGATAGCAGAGTAG: the PBM binding z-score is 2.2. The figure for TCGAGTAGGTTAGGGGCGTTCAGAATGGCGTCGA is 0.157; for CAAACTAGGTCAAGAGGTCAATGTCCGCTTCCCG it is 5.64. The sequence CTACTAAGGTGAACAAGGTCGTTGATTACTATTC yielded a PBM binding z-score of 6.38.

With TAGCCTAGGTCAGATCGGTCCAGTATACGCTATA, the PBM binding z-score worked out at 2.18. In turn, TCTCGGAGGACACGAAGGTCAGAGCATTCCAGAG returned a PBM binding z-score of 2.31. The figure for CAAACTAGGTCCCGAAAGGTCAAAGTCGAATGAC is 4.92; for CCTCGGAGGAAAGAAGGTCAGAGCTGTCCGCTTT it is 1.09. Take TAGCCTAGATCAGATCGGGCCAGTATACGCTATA: the PBM binding z-score is -0.89.

TTACCTAGGTGAAGGTCGTTGATCCCTCTGTAGA came in with a PBM binding z-score of 1.06.
